DT40 TDP1 no CPT: qHTS for Inhibitors of human tyrosyl-DNA phosphodiesterase 1 (TDP1): qHTS in cells in absence of CPT. DT40 Tdp1-/- hTDP1 cells, no CPT, ATP luminescence, 48 h. Potency, µM (series often up to 46.2 µM), for the others: at the highest dose activity change, negative = growth inhibition, actives largely listed as inhibitors. hit rate 15% among 420,000. AID 686978, 2013; note: potency is the fitted concentration of half-maximal effect; nearly all actives have a fitted effect of over 55% in size
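A cellular qHTS used chicken DT40 cells lacking endogenous Tdp1 but carrying stably transfected human TDP1. Compounds were applied without camptothecin, and cell growth kinetics were judged by ATP-dependent luminescence after ≥48 hr.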
HT1080NT lethal: qHTS for induction of synthetic lethality in tumor cells producing 2HG: qHTS for the HT-1080-NT fibrosarcoma cell line; Potency, µM (doses to about 46.1 µM), inactives show top-dose activity, negative = less viability, most hits filed as cytotoxic; hit rate 1.6% among 360,000; HT-1080-NT fibrosarcoma viability, CellTiter-Glo ATP luminescence, 48 h;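 note: NT is the 2HG producing partner of a matched IDH1 knockdown line; potency is the fitted concentration of half-maximal effect; 0% = DMSO-treated cells and -100% = media-only wells without cells; nearly all actives have a fitted effect of over 55% in size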
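Luminescent CellTiter-Glo readout after 48 hours of compound exposure at 37 degrees C defined viability of HT-1080-NT cells. Activity was normalized to DMSO wells and cell-free media wells; concentration-response curves were fitted and assigned curve classes.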
HT1080 IDH1KD tx: qHTS for induction of synthetic lethality in tumor cells producing 2HG: qHTS for the HT-1080-IDH1KD cell line; AID 686971, 2013; Potency, µM (titrated, usually from 46.1 µM), without a hit: at the highest dose activity, negative = toxicity, actives largely listed as cytotoxic; HT-1080 IDH1 knockdown viability, ATP luminescence, 48 h; hit rate 2% among 360,000;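 note: potency is the fitted concentration of half-maximal effect; 0% = DMSO wells and -100% = cell-free medium wells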
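In this qHTS, HT-1080 cells depleted of IDH1 are exposed for 48 h at 37 °C to compound titrations. Toxicity is scored from CellTiter-Glo luminescence, with DMSO as full viability and medium alone as none.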
TDP1 cell CPT: qHTS for Inhibitors of human tyrosyl-DNA phosphodiesterase 1 (TDP1): qHTS in cells in presence of CPT. chicken DT40 Tdp1-/-;hTDP1 cells + 20 nM CPT, ATP luminescence, 48 h. Potency, µM (top dose mostly 46.2 µM), inactives show at the highest dose activity change, negative = growth inhibition, most hits filed as inhibitors. hit rate 12% among 420,000. AID 686979, 2013; note: potency is the fitted concentration of half-maximal effect; nearly all actives have a fitted effect of over 55% in size
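Cell growth measured by CellTiter-Glo luminescence after a minimum 48 h, 37 C compound exposure with 20 nM CPT in Tdp1-knockout DT40 cells stably expressing hTDP1, seeded 400/well; qHTS titration format.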
IL1B secr inh: qHTS for Inhibitors of Inflammasome Signaling: IL-1-beta AlphaLISA Primary Screen; hit rate 4.7% among 360,000; activity change, % at 57.5 µM; THP-1 LPS/ATP IL-1B secretion, AlphaLISA, 16 h; stronger effect = lower value; AID 743279, 2014; in the data active = activity change below about -50%; inconclusive = mostly about -30% to -49%
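Secreted IL-1B measured by AlphaLISA bead assay after 16 h compound exposure of THP-1 cells; compounds (final up to 57.5 uM) added 1 h before LPS (250 ng/mL) and ATP (1.25 mM) stimulation; lower signal means less secretion.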
uPA generation: qHTS for Inhibitors of Cell Surface uPA Generation; cell surface uPA generation assay, qHTS; hit rate 0.31% among 330,000; Potency, µM (series often up to 38.3 µM), without a hit: at the highest dose activity change, negative = inhibition, usual class: inhibitors; active = well fitted inhibition curve with a large enough effect; inconclusive = small, poorly fitted or top-dose-only effect; inactive = no such curve, though single readings can be large or run the other way; tested in mouse RAW 264.7 cells; note: potency is the fitted concentration of half-maximal effect; nearly all actives have a fitted effect of over 55% in size
The depositor's hits bear a star; [ ] = dose if it differs, or a comment. Hits are enriched below; roughly 19% of the tested compounds scored in any of these assays. Unless noted, calls come from the whole dose curve; as a rule, active = well fitted curve in the direction sought with a large enough effect; inconclusive = small, poorly fitted or top-dose-only effect, or another doubt; inactive = no such curve, though single readings can be large; an effect the other way counts as inactive or inconclusive. Unless noted, % is set by controls: 0 for no effect and ±100 for the full control effect.

How did CCOc1ccc2c(c1)c(N=O)c(O)n2C do in these assays?
DT40 TDP1 no CPT: inconclusive; HT1080NT lethal: -1.3%; HT1080 IDH1KD tx: 0.5%; TDP1 cell CPT: 3.8%; IL1B secr inh: -63.9*; uPA generation: -4.2%

How did COCCN1C(=O)CCC1(C)C(=O)Nc1c(C)cccc1C (stereo not given) do in these assays?
DT40 TDP1 no CPT: 11.0%; HT1080NT lethal: 24.0%; HT1080 IDH1KD tx: 6.7%; TDP1 cell CPT: -7.6%; IL1B secr inh: -9.4

How did O=C(Cc1ccccc1)NC(NC(=O)Cc1ccccc1)c1cccc([N+](=O)[O-])c1 do in these assays?
DT40 TDP1 no CPT: 18.4µM*; HT1080NT lethal: inconclusive; HT1080 IDH1KD tx: inconclusive; TDP1 cell CPT: inconclusive; IL1B secr inh: 56.6; uPA generation: inconclusive

What do the screens show for `COc1ccc(N/C=C/C(=O)c2cc(OC)c(OC)c(OC)c2)cc1`?
DT40 TDP1 no CPT: 1.03µM*; HT1080NT lethal: 1.16µM*; HT1080 IDH1KD tx: 1.3µM*; TDP1 cell CPT: 1.03µM*; IL1B secr inh: 61.8; uPA generation: -12.3%

What do the screens show for `CCOC(=O)c1c(C)c(-c2ccccc2)n(CC(=O)NC2CCCCC2)c1C`?
DT40 TDP1 no CPT: -9.7%; TDP1 cell CPT: 1.1%

Results for COC(=O)C1OC(=O)C2OC23[C@]2(C)C(O)CC4C(C)(C)C(OC(C)=O)CC(OC(C)=O)[C@@]4(C)C2CC[C@@]13C (stereo not given in full) ?
DT40 TDP1 no CPT: 4.2%; TDP1 cell CPT: -0.1%

Results for CCn1c(SCc2nc(-c3ccccc3)no2)nnc1-c1ccco1 ?
DT40 TDP1 no CPT: inconclusive; HT1080NT lethal: 3.8%; HT1080 IDH1KD tx: -2.0%; TDP1 cell CPT: -5.2%; IL1B secr inh: -3.0; uPA generation: 3.2%

Results for CCc1c(C(=O)NC2CCCc3ccccc32)[nH]c(C)c1C(C)=O (stereo not given) ?
DT40 TDP1 no CPT: 14.6µM*; HT1080NT lethal: inconclusive; HT1080 IDH1KD tx: -18.6%; TDP1 cell CPT: inconclusive; IL1B secr inh: 42.5; uPA generation: 0.8%

What do the screens show for `COc1ccc(-c2cc3c(o2)CCCC3OCCN2CCOCC2)cc1` (stereo not given)?
DT40 TDP1 no CPT: inconclusive; HT1080NT lethal: -11.6%; HT1080 IDH1KD tx: -17.6%; TDP1 cell CPT: inconclusive; IL1B secr inh: 4.6

What do the screens show for `CCOC(=O)c1ccc(S(=O)(=O)N2CCN(CC(O)COc3ccc(C#N)cc3)CC2)cc1` (stereo not given)?
DT40 TDP1 no CPT: 18.4µM*; HT1080NT lethal: -6.9%; HT1080 IDH1KD tx: 13.9%; TDP1 cell CPT: inconclusive; IL1B secr inh: 7.7; uPA generation: 2.0%

Results for COc1ccc2c(CNCc3cccs3)c(C(=O)O)n(Cc3ccccc3)c2c1 ?
DT40 TDP1 no CPT: inconclusive; TDP1 cell CPT: -8.6%

What do the screens show for `CC(Cc1cccs1)NC(=O)Nc1ccc(Cl)c(Cl)c1` (stereo not given)?
DT40 TDP1 no CPT: 23.1µM*; HT1080NT lethal: inconclusive; HT1080 IDH1KD tx: inconclusive; TDP1 cell CPT: 23.1µM*; IL1B secr inh: -4.4; uPA generation: 1.3%

How did CC(C)CC(NC(=O)OCc1ccccc1)C(=O)NC(Cc1c[nH]c2ccccc12)C(=O)O (stereo not given) do in these assays?
DT40 TDP1 no CPT: -11.2%; HT1080NT lethal: inconclusive; HT1080 IDH1KD tx: 18.4%; TDP1 cell CPT: -11.1%; IL1B secr inh: 12.0

How did O=C(NCc1cccnc1)/C(=C/c1ccc(-c2cccc(C(F)(F)F)c2)o1)NC(=O)c1ccccc1 do in these assays?
DT40 TDP1 no CPT: 18.4µM*; HT1080NT lethal: -15.1%; HT1080 IDH1KD tx: -28.3%; TDP1 cell CPT: 13µM*; IL1B secr inh: 8.3; uPA generation: -4.6%

What do the screens show for `COc1ccc(NC(=O)c2cc3c(=O)n(Cc4cccnc4)ccc3nc2C)cc1Cl`?
DT40 TDP1 no CPT: -25.9%; TDP1 cell CPT: -18.2%

How did Cc1ncc2c(c1CNC(=O)/C=C/c1cccs1)CCN(C(=O)C1CCCO1)C2 (stereo not given) do in these assays?
DT40 TDP1 no CPT: 14.9%; TDP1 cell CPT: -1.8%[9.04 µM]

Results for Cc1ccc(NS(=O)(=O)c2cccc(C(=O)NC3CCN(Cc4ccccc4)CC3)c2)cc1 ?
DT40 TDP1 no CPT: 5.8µM*; HT1080NT lethal: -4.6%; HT1080 IDH1KD tx: -29.5%; TDP1 cell CPT: 4.11µM*; uPA generation: -4.1%

How did O=C1c2ccccc2C(O)(c2ncc[nH]2)N1CCc1ccccc1 (stereo not given) do in these assays?
DT40 TDP1 no CPT: 9.3%; HT1080NT lethal: 11.9%; HT1080 IDH1KD tx: 9.5%; TDP1 cell CPT: inconclusive; IL1B secr inh: 13.2; uPA generation: 0.0%

What do the screens show for `CCCNC(=O)CSc1nnc(-c2ccco2)n1C`?
DT40 TDP1 no CPT: 13µM*; HT1080NT lethal: 2.9%; HT1080 IDH1KD tx: inconclusive; TDP1 cell CPT: 23.1µM*; IL1B secr inh: 12.2; uPA generation: -2.1%

How did O=C(Nc1c2c(nn1-c1ccc(F)cc1)CS(=O)(=O)C2)c1ccc2c(c1)OCO2 do in these assays?
DT40 TDP1 no CPT: 11.6%; HT1080NT lethal: 6.2%; HT1080 IDH1KD tx: 2.5%; TDP1 cell CPT: -7.0%; IL1B secr inh: -10.2; uPA generation: 2.9%

Screening data as filed in PubChem BioAssay.
